Experimental data as given in PubChem BioAssay (NCATS).
Inconclusive results are not listed. Some compounds were tested as several samples or in several runs, with calls that do not always agree. Activity calls are given as the source filed them. The call rests on the fitted dose curve; in most records, active means well fitted curve in the direction sought with a large enough effect; inconclusive means small, poorly fitted or top-dose-only effect, or another doubt; inactive means no such curve, though single readings can be large; an effect the other way counts as inactive or inconclusive.

Columns and labels:
[1] = target: M-phase phosphoprotein 8 (Homo sapiens) (UniProt Q99549); experiment: qHTS Validation Assay for Inhibitors for MPP8 Chromodomain Interactions with Methylated Histone Tails (AID 488949); further: nearly all actives have a fitted effect of over 55% in size; further: potency means the concentration at half of the fitted maximal effect
In short: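 AlphaScreen read-out: streptavidin donor and nickel chelate acceptor beads (final 10 ug/mL), 30 min in the dark at RT. Complex of 50 nM MPP8 and 50 nM b-H3(1-18)K9me3 peptide had been exposed to compounds for 30 min beforehand.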

[2] = target: Chromobox protein homolog 1 (Homo sapiens) (UniProt P83916); experiment: qHTS Validation Assay for Inhibitors of HP1-beta Chromodomain Interactions with Methylated Histone Tails (AID 488953); further: nearly all actives have a fitted effect of over 50% in size; further: potency means the concentration at half of the fitted maximal effect
In short: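 Measured as loss of AlphaScreen luminescence from streptavidin donor and nickel acceptor beads (10 ug/mL final) bridging HP1-beta and biotin-H3(1-18)K9me3, each 50 nM. Compounds met the preassembled complex for 30 min at RT.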

[3] = target: Methanococcus maripaludis chaperonin (MmCpn) (UniProt Q6LX38); experiment: High-Throughput Screening for Modulators of Cytosolic Chaperonin Activity: MmCpn Primary Screen (AID 488978);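 further: 50 nM MmCpn enzyme hydrolysing 30 µM ATP at 37 °C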
In short: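 ADP formation read by HTRF Transcreener, 665/590 nm emission after 320 nm excitation. Enzyme: archaeal chaperonin at 50 nM final; substrate ATP 30 uM final; 10 min, 37C, after 5 min compound preincubation at RT.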

[4] = target: Transient receptor potential cation channel subfamily V member 1 (Homo sapiens) (UniProt Q8NER1); experiment: HTS Assay for Compounds that Act as Enhancers of the Vanilloid Receptor 1 (AID 488979)
In short: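 TRPV1 cells loaded with Fluo-8 calcium dye; compound added and Ca2+ signal (ex 480/em 520 nm) followed 3 min, then capsaicin at EC20 added and read 2 more min to detect enhancement.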

[5] = target: D(1A) dopamine receptor (Homo sapiens) (UniProt P21728); experiment: HTS Assay for Allosteric Agonists of the Human D1 Dopamine Receptor: Primary Screen for Agonists (AID 488981)
In short: (§1)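 Tetracycline-induced HEK293 Trex D1 cells with forced coupling to calcium, loaded with no-wash calcium dye; kinetic fluorescence read 180 s after compound addition for agonism, then a further 180 s after an EC20 dopamine challenge for potentiation.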

[6] = target: ATP-dependent 6-phosphofructokinase (Trypanosoma brucei brucei) (UniProt O15648); experiment: qHTS Assay to Find Inhibitors of T. brucei phosphofructokinase: hit validation (AID 492961);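 further: luminescence reports ADP formed as PFK phosphorylates fructose-6-phosphate with ATP; series mostly up to about 51 µM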
In short: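 Compounds titrated; %activity normalized to 0x and 1x enzyme controls, curve-fitted. Readout: ADP-Glo luminescence after 45 min room-temperature reaction of 1.25 nM PFK, 0.1 mM ATP, 0.5 mM F6P, pH 8.0.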

[7] = target: Thyrotropin receptor (Homo sapiens) (UniProt P16473); experiment: qHTS Assay for Antagonists of the Thyroid Stimulating Hormone Receptor (AID 488980); further: series mostly up to about 58 µM
In short: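 TSHR-HEK293 cells; 70 uM RO 20-1724 PDE inhibitor; compound + EC80 TSH (4 nM final); anti-cAMP cryptate antibody/cAMP-d2 in lysis buffer, 30 min RT; HTRF 665/620 nm read.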

[8] = target: D(1A) dopamine receptor (Homo sapiens) (UniProt P21728); experiment: HTS Assay for Allosteric Agonists of the Human D1 Dopamine Receptor: Primary Screen for Potentiators (AID 488982)
In short: as §1

[9] = target: D(1A) dopamine receptor (Homo sapiens) (UniProt P21728); experiment: HTS Assay for Allosteric Agonists of the Human D1 Dopamine Receptor: Primary Screen for Antagonists (AID 488983);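 further: calcium flux response to an EC80 dopamine challenge measured with no-wash dye; nearly all actives have a fitted effect of over 65% in size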
In short: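 Screening of inducible HEK293 T-REx D1 cells: compound first, EC80 dopamine 180 s later, each phase read kinetically for calcium over 180 s.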

Measured: Potency

Chromobox protein homolog 1 (Homo sapiens), sequence (P83916 whole entry, looked up): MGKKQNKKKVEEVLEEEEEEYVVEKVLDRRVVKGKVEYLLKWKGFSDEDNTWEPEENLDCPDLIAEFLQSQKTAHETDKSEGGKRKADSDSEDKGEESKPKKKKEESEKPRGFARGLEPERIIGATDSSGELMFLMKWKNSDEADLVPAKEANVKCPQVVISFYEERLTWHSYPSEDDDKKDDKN
Thyrotropin receptor (Homo sapiens), sequence (P16473 whole entry, looked up): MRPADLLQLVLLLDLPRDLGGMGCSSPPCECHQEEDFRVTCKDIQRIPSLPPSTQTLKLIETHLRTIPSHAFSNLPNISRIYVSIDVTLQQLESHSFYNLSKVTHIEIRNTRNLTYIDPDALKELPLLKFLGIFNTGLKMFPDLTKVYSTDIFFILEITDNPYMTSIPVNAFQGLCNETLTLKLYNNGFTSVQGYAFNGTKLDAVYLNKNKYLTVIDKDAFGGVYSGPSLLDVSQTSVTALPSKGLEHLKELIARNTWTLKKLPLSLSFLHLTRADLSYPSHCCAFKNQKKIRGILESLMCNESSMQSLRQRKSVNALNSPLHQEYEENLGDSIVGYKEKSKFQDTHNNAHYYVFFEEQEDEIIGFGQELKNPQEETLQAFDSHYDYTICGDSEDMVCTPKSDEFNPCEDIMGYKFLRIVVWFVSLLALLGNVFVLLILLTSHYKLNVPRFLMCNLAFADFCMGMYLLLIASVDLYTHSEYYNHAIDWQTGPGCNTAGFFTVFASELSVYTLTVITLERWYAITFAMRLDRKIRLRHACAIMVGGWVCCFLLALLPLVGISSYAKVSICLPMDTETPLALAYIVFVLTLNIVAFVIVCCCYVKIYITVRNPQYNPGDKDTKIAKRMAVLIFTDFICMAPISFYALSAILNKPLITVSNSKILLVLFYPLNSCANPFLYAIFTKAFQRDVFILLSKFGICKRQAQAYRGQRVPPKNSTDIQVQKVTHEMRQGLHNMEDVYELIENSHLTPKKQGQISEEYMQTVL
ATP-dependent 6-phosphofructokinase (Trypanosoma brucei brucei), sequence (O15648 whole entry, looked up): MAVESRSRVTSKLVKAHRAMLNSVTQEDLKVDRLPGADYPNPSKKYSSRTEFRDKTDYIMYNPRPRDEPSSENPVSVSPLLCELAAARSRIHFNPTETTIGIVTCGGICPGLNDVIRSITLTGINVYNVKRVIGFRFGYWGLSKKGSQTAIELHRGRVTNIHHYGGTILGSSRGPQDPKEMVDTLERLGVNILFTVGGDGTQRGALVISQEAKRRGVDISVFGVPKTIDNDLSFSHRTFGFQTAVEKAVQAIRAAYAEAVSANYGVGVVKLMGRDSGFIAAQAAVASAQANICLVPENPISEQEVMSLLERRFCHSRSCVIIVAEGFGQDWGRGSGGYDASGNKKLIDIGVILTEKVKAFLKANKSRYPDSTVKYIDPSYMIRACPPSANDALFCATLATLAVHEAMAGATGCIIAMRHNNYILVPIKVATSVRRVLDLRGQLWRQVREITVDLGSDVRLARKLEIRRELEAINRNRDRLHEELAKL
Transient receptor potential cation channel subfamily V member 1 (Homo sapiens), sequence (Q8NER1 whole entry, looked up): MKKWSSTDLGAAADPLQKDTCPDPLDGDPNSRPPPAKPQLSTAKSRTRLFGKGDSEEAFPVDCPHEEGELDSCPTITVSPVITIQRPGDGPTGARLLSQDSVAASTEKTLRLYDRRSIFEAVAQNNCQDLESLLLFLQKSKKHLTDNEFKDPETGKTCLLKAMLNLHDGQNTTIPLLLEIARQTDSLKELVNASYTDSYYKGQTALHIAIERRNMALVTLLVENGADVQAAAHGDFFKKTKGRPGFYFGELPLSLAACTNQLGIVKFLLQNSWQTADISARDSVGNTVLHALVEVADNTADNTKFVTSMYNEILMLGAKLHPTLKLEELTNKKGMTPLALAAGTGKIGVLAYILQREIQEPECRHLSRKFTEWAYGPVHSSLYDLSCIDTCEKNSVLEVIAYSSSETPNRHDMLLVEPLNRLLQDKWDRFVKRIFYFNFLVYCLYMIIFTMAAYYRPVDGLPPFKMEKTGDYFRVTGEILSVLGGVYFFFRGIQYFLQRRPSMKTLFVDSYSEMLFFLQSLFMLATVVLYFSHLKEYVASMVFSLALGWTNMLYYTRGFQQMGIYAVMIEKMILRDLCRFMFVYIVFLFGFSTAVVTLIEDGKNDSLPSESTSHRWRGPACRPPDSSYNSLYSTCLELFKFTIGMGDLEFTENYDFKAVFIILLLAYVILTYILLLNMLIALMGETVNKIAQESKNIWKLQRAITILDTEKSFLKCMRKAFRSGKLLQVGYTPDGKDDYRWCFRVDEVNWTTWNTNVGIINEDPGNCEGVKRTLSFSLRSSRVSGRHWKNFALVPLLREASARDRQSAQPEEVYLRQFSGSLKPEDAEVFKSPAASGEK
Methanococcus maripaludis chaperonin (MmCpn), sequence (Q6LX38 1-543): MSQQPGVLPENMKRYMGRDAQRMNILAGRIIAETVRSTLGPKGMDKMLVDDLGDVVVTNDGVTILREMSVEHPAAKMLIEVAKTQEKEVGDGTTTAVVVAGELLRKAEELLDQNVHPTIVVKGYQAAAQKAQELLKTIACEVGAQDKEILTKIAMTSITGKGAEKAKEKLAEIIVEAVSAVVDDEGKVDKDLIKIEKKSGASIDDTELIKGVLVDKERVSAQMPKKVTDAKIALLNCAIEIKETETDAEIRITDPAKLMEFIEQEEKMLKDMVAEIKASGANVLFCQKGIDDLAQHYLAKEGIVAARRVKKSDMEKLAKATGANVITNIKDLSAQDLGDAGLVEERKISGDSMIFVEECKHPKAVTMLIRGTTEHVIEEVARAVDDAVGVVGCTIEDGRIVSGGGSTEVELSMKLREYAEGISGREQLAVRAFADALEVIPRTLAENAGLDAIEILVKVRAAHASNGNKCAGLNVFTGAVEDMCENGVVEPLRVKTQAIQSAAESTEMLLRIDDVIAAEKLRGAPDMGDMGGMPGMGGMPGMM
M-phase phosphoprotein 8 (Homo sapiens), sequence (Q99549 whole entry, looked up): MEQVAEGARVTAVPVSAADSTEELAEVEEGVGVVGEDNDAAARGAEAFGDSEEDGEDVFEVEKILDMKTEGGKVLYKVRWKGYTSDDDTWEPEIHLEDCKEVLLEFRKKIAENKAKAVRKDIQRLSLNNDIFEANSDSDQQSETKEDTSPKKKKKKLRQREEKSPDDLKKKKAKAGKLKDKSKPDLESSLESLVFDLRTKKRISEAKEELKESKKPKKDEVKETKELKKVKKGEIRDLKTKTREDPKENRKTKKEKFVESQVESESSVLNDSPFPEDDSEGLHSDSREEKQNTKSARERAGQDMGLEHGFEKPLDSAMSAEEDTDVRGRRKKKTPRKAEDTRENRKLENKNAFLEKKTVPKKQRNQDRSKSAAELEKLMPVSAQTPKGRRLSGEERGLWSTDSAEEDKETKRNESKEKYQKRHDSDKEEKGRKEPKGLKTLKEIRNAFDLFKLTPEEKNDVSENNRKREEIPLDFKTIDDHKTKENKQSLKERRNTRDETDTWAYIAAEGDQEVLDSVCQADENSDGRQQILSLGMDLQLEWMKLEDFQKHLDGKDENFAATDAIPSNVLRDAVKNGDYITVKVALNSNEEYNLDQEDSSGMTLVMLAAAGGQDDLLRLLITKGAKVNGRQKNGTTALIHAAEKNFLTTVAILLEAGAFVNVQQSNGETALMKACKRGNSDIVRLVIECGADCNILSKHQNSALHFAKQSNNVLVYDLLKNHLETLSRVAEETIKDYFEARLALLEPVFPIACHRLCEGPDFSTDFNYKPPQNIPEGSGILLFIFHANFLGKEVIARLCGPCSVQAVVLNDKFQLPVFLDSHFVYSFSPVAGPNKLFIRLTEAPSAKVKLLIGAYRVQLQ
D(1A) dopamine receptor (Homo sapiens), sequence (P21728 whole entry, looked up): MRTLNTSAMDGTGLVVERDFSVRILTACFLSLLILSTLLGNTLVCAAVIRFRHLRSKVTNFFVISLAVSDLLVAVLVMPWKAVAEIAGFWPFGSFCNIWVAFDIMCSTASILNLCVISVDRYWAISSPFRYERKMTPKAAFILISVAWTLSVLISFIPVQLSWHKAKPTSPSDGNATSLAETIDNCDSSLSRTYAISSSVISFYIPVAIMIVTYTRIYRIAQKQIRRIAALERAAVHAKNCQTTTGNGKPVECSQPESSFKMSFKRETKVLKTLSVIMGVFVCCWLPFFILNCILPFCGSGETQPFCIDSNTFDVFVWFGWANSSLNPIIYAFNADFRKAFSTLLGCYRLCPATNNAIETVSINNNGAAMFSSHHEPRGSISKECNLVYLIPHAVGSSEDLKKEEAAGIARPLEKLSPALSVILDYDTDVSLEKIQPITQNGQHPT

O=C1N(c2ccccc2)c2ccccc2C1(Cc1ccncc1)Cc1ccncc1
not listed: [7] | [8] | [9]
inactive: all other assays above

CN(C)CCOC(c1ccccc1)c1ccccc1
not listed: [1] | [6]
inactive: all other assays above

COc1ccccc1N1CCN(CC(O)COc2cccc3ccccc23)CC1 (centres undefined)
active: [2] 39.8 µM
inactive: [3] | [4] | [7] | [5]

CCOC(=O)C(C)(C)Oc1ccc(Cl)cc1
not listed: [1] | [6] | [8]
inactive: all other assays above

O=C(C1CCCCC1)N1CC(=O)N2CCc3ccccc3C2C1 (centres undefined)
not listed: [1] | [6] | [7]
inactive: all other assays above

COc1ccc(C2CNC(=O)C2)cc1OC1CCCC1 (centres undefined)
inactive: [2] | [3] | [4] | [7] | [5]

Fc1ccc([C@@H]2CCNC[C@H]2COc2ccc3c(c2)OCO3)cc1
inactive: [3] | [7] | [8]
active: [1] 35.5 µM

Cc1cc(C(C)(C)C)cc(C)c1CC1=NCCN1
not listed: [1] | [9]
inactive: all other assays above

O=C1c2c(O)ccc(O)c2C(=O)c2c(NCCNCCO)ccc(NCCNCCO)c21
active: [2] 5.62 µM
not listed: [1] | [8]
inactive: all other assays above

CN1CCC(=C2c3ccccc3C=Cc3ccccc32)CC1
inactive: [1] | [7] | [5] | [8]

Clc1ccc2c(c1)C(N1CCNCC1)=Nc1ccccc1O2
inactive: [1] | [3] | [7] | [8]

NCCc1cnc[nH]1
inactive: [2] | [3] | [4] | [7] | [5]

NS(=O)(=O)c1cc2c(cc1Cl)NCNS2(=O)=O
inactive: [2] | [3] | [4] | [7] | [5]

CC(C)(Oc1ccc(C2CC2(Cl)Cl)cc1)C(=O)O (centres undefined)
not listed: [1] | [8] | [9]
inactive: all other assays above

CCc1cccc2c3c([nH]c12)C(CC)(CC(=O)O)OCC3 (centres undefined)
inactive: [2] | [3] | [4] | [7] | [5]

C[C@H]1c2cccc(O)c2C(O)=C2C(=O)[C@]3(O)C(O)=C(C(N)=O)C(=O)[C@@H](N(C)C)[C@@H]3[C@@H](O)[C@@H]21
inactive: [1] | [3] | [5]

C[C@](N)(Cc1ccc(O)c(O)c1)C(=O)O
inactive: [3] | [4] | [5] | [6]
active: [2] 1.89 µM

CC(C(=O)O)c1cccc(C(=O)c2ccccc2)c1 (centres undefined)
not listed: [1] | [6]
inactive: all other assays above

Cn1c(=O)c2[nH]cnc2n(C)c1=O
not listed: [1] | [6] | [9]
inactive: all other assays above

CC(C)NCC(O)COc1ccc(CCOCC2CC2)cc1 (centres undefined)
inactive: [2] | [3] | [4] | [5]

COc1ccc2c(c1)c(CC(=O)O)c(C)n2C(=O)c1ccc(Cl)cc1
not listed: [1] | [6] | [8]
inactive: all other assays above

Cn1cnc2c1c(=O)[nH]c(=O)n2C
not listed: [1] | [6] | [8]
inactive: all other assays above

CN(Cc1cnc2nc(N)nc(N)c2n1)c1ccc(C(=O)N[C@@H](CCC(=O)O)C(=O)O)cc1
79.4 µM (active) and inactive: [1]
not listed: [2]
inactive: all other assays above

O=C(Nc1ccc([N+](=O)[O-])cc1Cl)c1cc(Cl)ccc1O
not listed: [1] | [6] | [9]
inactive: all other assays above

Nc1nnc(-c2cccc(Cl)c2Cl)c(N)n1
not listed: [1] | [8]
inactive: all other assays above

Nc1c2c(nc3ccccc13)CCCC2
inactive: [2] | [3] | [4] | [7] | [5]

CC(C)NCC(O)c1ccc(O)c(O)c1 (centres undefined)
inactive: [3] | [4] | [7] | [5] | [8]
active: [2] 0.0106 µM

COc1nc(C)nc(Cl)c1NC1=NCCN1
not listed: [1] | [9]
inactive: all other assays above

CN(C)c1nc(N(C)C)nc(N(C)C)n1
not listed: [1]
inactive: all other assays above

CC1COc2c(N3CCN(C)CC3)c(F)cc3c(=O)c(C(=O)O)cn1c23 (centres undefined)
not listed: [1] | [6] | [8]
inactive: all other assays above

CCCNCC(O)COc1ccccc1C(=O)CCc1ccccc1 (centres undefined)
inactive: [2] | [3] | [7] | [5]

COc1ccccc1OCC(O)CN1CCN(CC(=O)Nc2c(C)cccc2C)CC1 (centres undefined)
not listed: [1] | [6] | [8]
inactive: all other assays above

N[C@@H](Cc1c[nH]c2ccc(O)cc12)C(=O)O
not listed: [1] | [9]
inactive: all other assays above

Nc1nc2c(ncn2COC(CO)CO)c(=O)[nH]1
not listed: [1] | [8]
inactive: all other assays above

Clc1ccccc1C(c1ccccc1)(c1ccccc1)n1ccnc1
active: [2] 0.0084 µM
not listed: [1]
inactive: all other assays above
